{"source": "the supplement of paper PMC12067093", "about": "“Discovery and optimisation of a covalent ligand for TRIM25 and its application to targeted protein ubiquitination” (Chemical Science, 2025)", "note": "Of roughly 21,000 targets only a part is listed; those with the largest changes were picked by preference.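 Note: competitive profiling in live THP-1 cells: cysteine peptides tagged with an iodoacetamide desthiobiotin (IA-DTB) probe, intensity after compound treatment relative to DMSO-treated cells.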"}
{"compound": "Cc1cc(ccc1-c1ccccc1)C(=O)N1CCCN(CC1)C(=O)CCl [compound 10]", "test": "probe-labelled cysteine peptide fold change vs DMSO (competition) (log2 fold change); higher = less target engagement (more negative = stronger competition)", "details": "10 µM; THP-1; incubation time: 4 h"}
{"target": "CBX1_P83916_156_CPQVVISFYEER (UniProt P83916)", "probe-labelled cysteine peptide fold change": 0.121}
{"target": "BOP1_Q14137_108_TTEEQVQASTPCPR (UniProt Q14137)", "probe-labelled cysteine peptide fold change": -0.185}
{"target": "CFL1_P23528_39_AVLFCLSEDK (UniProt P23528)", "probe-labelled cysteine peptide fold change": 0.0825}
{"target": "BRAP_Q7Z569_47_TTLASAVACLEGK (UniProt Q7Z569)", "probe-labelled cysteine peptide fold change": -0.252}
{"target": "CELF1_Q92879_119_CTENDIR (UniProt Q92879)", "probe-labelled cysteine peptide fold change": 0.0497}
{"target": "BRD1_O95696_294_TDDDRWGHVVCALWIPEVGFANTVFIEPIDGVR (UniProt O95696)", "probe-labelled cysteine peptide fold change": -0.0156}
{"target": "CASP2_P42575_30_ILGVCGMHPHHQETLKK (UniProt P42575)", "probe-labelled cysteine peptide fold change": -0.432}
{"target": "CENPF_P49454_339_CRDELVR (UniProt P49454)", "probe-labelled cysteine peptide fold change": 0.481}
{"target": "CELF2_O95319_174_GCAFVTFSTR (UniProt O95319)", "probe-labelled cysteine peptide fold change": 0.0275}
{"target": "CCAR2_Q8N163_515_RNAETPEATTQQETDTDLPEAPPPPLEPAVIARPGCVNLSLHGIVEDR (UniProt Q8N163)", "sequence (Q8N163 whole entry, looked up)": "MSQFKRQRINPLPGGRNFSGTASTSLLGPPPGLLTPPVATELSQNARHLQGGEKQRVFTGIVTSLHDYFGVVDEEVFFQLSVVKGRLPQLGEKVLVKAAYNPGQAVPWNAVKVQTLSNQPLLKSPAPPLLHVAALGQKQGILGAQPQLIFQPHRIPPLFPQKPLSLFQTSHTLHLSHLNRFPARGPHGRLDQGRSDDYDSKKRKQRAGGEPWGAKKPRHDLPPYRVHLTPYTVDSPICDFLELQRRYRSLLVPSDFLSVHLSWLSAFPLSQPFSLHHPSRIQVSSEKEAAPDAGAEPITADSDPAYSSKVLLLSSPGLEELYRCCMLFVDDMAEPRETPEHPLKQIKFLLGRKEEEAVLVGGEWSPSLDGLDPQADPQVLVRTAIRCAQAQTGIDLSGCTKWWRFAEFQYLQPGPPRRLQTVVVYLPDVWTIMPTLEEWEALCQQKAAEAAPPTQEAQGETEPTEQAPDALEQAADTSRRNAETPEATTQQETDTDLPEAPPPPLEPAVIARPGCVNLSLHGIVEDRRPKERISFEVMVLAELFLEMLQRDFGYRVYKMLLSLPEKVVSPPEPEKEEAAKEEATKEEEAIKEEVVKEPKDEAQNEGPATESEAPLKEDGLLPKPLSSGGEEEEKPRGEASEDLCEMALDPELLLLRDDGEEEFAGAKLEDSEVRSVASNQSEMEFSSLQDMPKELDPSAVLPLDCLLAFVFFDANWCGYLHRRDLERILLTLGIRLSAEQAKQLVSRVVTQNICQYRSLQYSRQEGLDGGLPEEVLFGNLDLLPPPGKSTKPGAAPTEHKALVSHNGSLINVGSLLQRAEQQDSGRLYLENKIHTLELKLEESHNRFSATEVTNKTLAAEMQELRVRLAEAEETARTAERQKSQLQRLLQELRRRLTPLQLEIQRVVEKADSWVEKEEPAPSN", "probe-labelled cysteine peptide fold change": 0.107}
{"target": "CEP170_Q5SW79_30_EMIFVGRDDCELMLQSR (UniProt Q5SW79)", "probe-labelled cysteine peptide fold change": -0.075}
{"target": "CAMK2B_Q13554_116_EYYSEADASHCIQQILEAVLHCHQMGVVHR (UniProt Q13554)", "sequence (Q13554 whole entry, looked up)": "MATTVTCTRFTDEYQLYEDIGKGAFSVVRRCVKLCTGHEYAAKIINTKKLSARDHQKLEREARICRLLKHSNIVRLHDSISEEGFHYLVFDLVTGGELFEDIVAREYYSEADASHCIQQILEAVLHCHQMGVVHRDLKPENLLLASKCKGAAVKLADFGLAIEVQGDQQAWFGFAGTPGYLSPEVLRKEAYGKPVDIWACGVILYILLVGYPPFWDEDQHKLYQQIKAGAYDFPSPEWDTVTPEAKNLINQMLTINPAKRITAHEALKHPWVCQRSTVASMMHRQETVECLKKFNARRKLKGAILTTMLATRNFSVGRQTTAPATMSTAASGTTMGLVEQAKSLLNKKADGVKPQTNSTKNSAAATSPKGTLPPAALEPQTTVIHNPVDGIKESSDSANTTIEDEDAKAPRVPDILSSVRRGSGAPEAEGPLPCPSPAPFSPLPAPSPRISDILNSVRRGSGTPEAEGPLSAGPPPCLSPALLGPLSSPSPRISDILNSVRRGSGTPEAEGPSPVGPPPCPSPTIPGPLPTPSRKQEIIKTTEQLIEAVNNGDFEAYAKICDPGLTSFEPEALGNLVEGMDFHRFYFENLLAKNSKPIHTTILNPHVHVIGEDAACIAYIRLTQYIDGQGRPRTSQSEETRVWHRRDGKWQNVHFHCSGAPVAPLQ", "probe-labelled cysteine peptide fold change": -0.0191}
{"target": "BIRC6_Q9NR09_3773_TAIENATVAFFLQCISCHPNNQK (UniProt Q9NR09)", "probe-labelled cysteine peptide fold change": 0.213}
{"target": "C17orf75_Q9HAS0_265_FLSVASLQGLIHEGTMTSLCMAMTEEQHK (UniProt Q9HAS0)", "sequence (Q9HAS0 whole entry, looked up)": "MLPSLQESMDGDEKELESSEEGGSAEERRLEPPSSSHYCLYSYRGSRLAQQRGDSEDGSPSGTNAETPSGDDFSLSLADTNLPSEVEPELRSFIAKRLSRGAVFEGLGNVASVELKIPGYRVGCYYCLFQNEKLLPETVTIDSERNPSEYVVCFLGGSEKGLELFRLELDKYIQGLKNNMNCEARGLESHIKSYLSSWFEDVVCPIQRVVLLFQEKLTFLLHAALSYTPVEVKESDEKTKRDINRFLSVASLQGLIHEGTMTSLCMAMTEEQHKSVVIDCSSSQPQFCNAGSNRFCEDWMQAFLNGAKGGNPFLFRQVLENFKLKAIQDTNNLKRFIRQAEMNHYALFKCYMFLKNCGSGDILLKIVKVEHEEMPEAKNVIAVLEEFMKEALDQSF", "probe-labelled cysteine peptide fold change": 0.0249}
{"target": "CHORDC1_Q9UHD1_59_RTTDFSDFLSIVGCTK (UniProt Q9UHD1)", "probe-labelled cysteine peptide fold change": -0.167}
{"target": "CHPF_Q8IZ52_243_YCHGGFGVLLSR (UniProt Q8IZ52)", "probe-labelled cysteine peptide fold change": -0.176}
{"target": "CDK5_Q00535_117_GLGFCHSR (UniProt Q00535)", "sequence (Q00535 whole entry, looked up)": "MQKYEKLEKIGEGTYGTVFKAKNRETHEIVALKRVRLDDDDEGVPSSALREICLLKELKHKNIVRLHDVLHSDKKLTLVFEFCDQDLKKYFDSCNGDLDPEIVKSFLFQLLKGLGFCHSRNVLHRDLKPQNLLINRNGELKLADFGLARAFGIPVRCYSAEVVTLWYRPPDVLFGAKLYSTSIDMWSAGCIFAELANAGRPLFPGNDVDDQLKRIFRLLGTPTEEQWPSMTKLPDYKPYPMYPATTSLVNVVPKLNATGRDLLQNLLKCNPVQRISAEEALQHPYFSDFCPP", "probe-labelled cysteine peptide fold change": 0.00449}
{"target": "CDC45_O75419_267_HNHRNEDEENTLSVDCTR (UniProt O75419)", "probe-labelled cysteine peptide fold change": 0.0632}
{"target": "CBR1_P16152_122_DVCTELLPLIK (UniProt P16152)", "probe-labelled cysteine peptide fold change": 0.109}
{"target": "CEPT1_Q9Y6K0_11+30_CGDSHPESPVGFGHMSTTGCVLNK (UniProt Q9Y6K0)", "probe-labelled cysteine peptide fold change": -1.98}
{"target": "CARD9_Q9H257_402_ADELQLQVFQCEAQLLAVEGR (UniProt Q9H257)", "probe-labelled cysteine peptide fold change": 0.18}
{"target": "AVEN_Q9NQS1_169_EWDSEASCPK (UniProt Q9NQS1)", "probe-labelled cysteine peptide fold change": -0.857}
{"target": "BRIX1_Q8TDN6_52_RHATAEEVEEEERDRIPGPVCK (UniProt Q8TDN6)", "probe-labelled cysteine peptide fold change": -0.278}
{"target": "BTBD10_Q9BSF8_86_TESQLTPCIR (UniProt Q9BSF8)", "probe-labelled cysteine peptide fold change": -0.608}
{"target": "CASP10_Q92851_169_IDEDNLTCLEDLCK (UniProt Q92851)", "probe-labelled cysteine peptide fold change": -0.0609}
{"target": "CARM1_Q86X55_438_AGDTLSGTCLLIANK (UniProt Q86X55)", "probe-labelled cysteine peptide fold change": 0.0534}
{"target": "BHLHE22_Q8NFJ8_156_GSVAESSGGEQSPDDDSDGRCELVLR (UniProt Q8NFJ8)", "sequence (Q8NFJ8 whole entry)": "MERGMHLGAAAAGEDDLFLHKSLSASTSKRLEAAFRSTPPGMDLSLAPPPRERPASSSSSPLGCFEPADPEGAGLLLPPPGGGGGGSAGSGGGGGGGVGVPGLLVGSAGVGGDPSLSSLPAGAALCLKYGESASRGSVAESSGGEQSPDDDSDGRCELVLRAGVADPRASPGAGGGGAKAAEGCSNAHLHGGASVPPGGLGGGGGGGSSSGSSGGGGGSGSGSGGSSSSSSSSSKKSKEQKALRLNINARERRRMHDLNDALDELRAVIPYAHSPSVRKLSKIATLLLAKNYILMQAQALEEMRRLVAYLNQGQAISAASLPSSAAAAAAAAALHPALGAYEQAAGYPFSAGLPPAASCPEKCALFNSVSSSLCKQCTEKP", "probe-labelled cysteine peptide fold change": -0.393}
{"target": "CHORDC1_Q9UHD1_86_ELCELK (UniProt Q9UHD1)", "probe-labelled cysteine peptide fold change": -0.0657}
{"target": "CEPT1_Q9Y6K0_30_CGDSHPESPVGFGHMSTTGCVLNK (UniProt Q9Y6K0)", "probe-labelled cysteine peptide fold change": -2.38}
{"target": "CDC42_P60953_105_EKWVPEITHHCPK (UniProt P60953)", "sequence (P60953 whole entry, looked up)": "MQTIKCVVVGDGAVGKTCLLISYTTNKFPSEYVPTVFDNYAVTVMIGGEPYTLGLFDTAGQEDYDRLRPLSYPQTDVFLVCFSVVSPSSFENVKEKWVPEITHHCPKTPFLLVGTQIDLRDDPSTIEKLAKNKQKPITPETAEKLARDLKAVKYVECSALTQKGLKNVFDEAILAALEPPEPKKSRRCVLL", "probe-labelled cysteine peptide fold change": -0.508}
{"target": "CAD_P27708_2161_FGSTQEYEACFGQFILTPHIMTR (UniProt P27708)", "probe-labelled cysteine peptide fold change": 0.0378}
{"target": "CBX8_Q9HC52_142_NMGLSPPASSTSTSSTCR (UniProt Q9HC52)", "sequence (Q9HC52 whole entry, looked up)": "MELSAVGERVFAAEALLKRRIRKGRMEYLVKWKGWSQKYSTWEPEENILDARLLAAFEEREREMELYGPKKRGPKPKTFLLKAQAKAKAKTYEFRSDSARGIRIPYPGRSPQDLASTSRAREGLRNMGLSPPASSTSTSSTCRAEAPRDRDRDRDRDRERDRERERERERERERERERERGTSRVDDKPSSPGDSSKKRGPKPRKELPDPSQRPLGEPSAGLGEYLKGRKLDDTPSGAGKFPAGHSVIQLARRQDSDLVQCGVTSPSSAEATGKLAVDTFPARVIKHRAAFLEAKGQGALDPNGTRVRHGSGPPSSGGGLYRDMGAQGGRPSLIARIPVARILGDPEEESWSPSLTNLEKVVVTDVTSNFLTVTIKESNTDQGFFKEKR", "probe-labelled cysteine peptide fold change": -0.187}
{"target": "CAND1_Q86VP6_802_CVAALTR (UniProt Q86VP6)", "sequence (Q86VP6 whole entry, looked up)": "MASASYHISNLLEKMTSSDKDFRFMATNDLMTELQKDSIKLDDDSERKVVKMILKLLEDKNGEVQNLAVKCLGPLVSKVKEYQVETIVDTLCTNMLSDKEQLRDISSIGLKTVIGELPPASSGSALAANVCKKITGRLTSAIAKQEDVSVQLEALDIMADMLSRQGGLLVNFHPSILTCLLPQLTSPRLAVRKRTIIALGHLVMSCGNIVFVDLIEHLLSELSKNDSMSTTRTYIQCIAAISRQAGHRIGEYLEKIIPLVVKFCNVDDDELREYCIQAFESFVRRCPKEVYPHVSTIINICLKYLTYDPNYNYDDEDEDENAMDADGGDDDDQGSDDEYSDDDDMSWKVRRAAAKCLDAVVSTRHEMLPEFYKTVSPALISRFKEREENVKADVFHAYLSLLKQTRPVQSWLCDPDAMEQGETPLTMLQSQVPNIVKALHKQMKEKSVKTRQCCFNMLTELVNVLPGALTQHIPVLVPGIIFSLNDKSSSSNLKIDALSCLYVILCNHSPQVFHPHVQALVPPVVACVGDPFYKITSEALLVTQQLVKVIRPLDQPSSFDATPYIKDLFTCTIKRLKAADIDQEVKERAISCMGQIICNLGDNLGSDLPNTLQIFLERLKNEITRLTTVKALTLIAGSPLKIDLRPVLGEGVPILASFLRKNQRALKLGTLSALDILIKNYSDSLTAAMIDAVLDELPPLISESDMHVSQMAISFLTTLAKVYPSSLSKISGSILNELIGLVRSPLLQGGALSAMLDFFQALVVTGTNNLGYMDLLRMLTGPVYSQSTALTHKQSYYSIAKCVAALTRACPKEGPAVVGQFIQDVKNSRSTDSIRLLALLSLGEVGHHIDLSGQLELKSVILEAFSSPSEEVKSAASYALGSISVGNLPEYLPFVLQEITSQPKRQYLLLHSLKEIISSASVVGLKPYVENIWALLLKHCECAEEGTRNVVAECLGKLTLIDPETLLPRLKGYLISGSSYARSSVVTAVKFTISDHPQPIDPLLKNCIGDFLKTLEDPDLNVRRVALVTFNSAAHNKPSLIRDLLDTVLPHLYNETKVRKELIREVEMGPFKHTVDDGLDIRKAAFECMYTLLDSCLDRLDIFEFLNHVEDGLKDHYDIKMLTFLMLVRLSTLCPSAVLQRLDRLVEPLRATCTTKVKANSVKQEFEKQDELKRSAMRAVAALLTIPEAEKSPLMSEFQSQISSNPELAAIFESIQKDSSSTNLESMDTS", "probe-labelled cysteine peptide fold change": 0.211}
{"target": "CBX4_O00257_185_EAPSPTCPDLGAK (UniProt O00257)", "probe-labelled cysteine peptide fold change": -0.129}
{"target": "CBR1_P16152_226_ILLNACCPGWVR (UniProt P16152)", "probe-labelled cysteine peptide fold change": -0.103}
{"target": "CEP192_Q8TEP8_1562_APVEVAPCADVVTR (UniProt Q8TEP8)", "probe-labelled cysteine peptide fold change": -0.611}
{"target": "BCKDHB_P21953_361_VCGYDTPFPHIFEPFYIPDK (UniProt P21953)", "sequence (P21953 whole entry, looked up)": "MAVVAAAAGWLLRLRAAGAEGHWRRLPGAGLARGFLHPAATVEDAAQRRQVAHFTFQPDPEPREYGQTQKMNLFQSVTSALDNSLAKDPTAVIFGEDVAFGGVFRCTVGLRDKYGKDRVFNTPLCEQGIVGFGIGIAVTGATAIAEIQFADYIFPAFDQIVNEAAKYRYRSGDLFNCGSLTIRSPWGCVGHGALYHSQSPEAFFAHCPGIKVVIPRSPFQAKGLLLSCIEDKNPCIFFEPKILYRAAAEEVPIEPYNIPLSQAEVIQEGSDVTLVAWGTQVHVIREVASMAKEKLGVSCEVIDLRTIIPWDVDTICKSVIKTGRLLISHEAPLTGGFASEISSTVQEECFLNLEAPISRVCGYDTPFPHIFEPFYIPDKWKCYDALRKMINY", "probe-labelled cysteine peptide fold change": -0.0395}
{"compound": "Cc1cc(ccc1-c1ccccc1)C(=O)N1CCCN(CC1)C(=O)CCl [compound 10]", "test": "probe-labelled cysteine peptide fold change vs DMSO (competition) (log2 fold change); higher = less target engagement (more negative = stronger competition)", "details": "50 µM; THP-1; incubation time: 4 h"}
{"target": "CBX1_P83916_156_CPQVVISFYEER (UniProt P83916)", "probe-labelled cysteine peptide fold change": -0.00934}
{"target": "BOP1_Q14137_108_TTEEQVQASTPCPR (UniProt Q14137)", "probe-labelled cysteine peptide fold change": -0.638}
{"target": "CFL1_P23528_39_AVLFCLSEDK (UniProt P23528)", "probe-labelled cysteine peptide fold change": 0.0485}
{"target": "BRAP_Q7Z569_47_TTLASAVACLEGK (UniProt Q7Z569)", "probe-labelled cysteine peptide fold change": -0.245}
{"target": "CELF1_Q92879_119_CTENDIR (UniProt Q92879)", "probe-labelled cysteine peptide fold change": 0.276}
{"target": "BRD1_O95696_294_TDDDRWGHVVCALWIPEVGFANTVFIEPIDGVR (UniProt O95696)", "probe-labelled cysteine peptide fold change": 0.0676}
{"target": "CASP2_P42575_30_ILGVCGMHPHHQETLKK (UniProt P42575)", "probe-labelled cysteine peptide fold change": -1.14}
{"target": "CENPF_P49454_339_CRDELVR (UniProt P49454)", "probe-labelled cysteine peptide fold change": 0.506}
{"target": "CELF2_O95319_174_GCAFVTFSTR (UniProt O95319)", "probe-labelled cysteine peptide fold change": 0.0429}
{"target": "CCAR2_Q8N163_515_RNAETPEATTQQETDTDLPEAPPPPLEPAVIARPGCVNLSLHGIVEDR (UniProt Q8N163)", "probe-labelled cysteine peptide fold change": -0.245}
{"target": "CEP170_Q5SW79_30_EMIFVGRDDCELMLQSR (UniProt Q5SW79)", "probe-labelled cysteine peptide fold change": 0.0343}
{"target": "CAMK2B_Q13554_116_EYYSEADASHCIQQILEAVLHCHQMGVVHR (UniProt Q13554)", "probe-labelled cysteine peptide fold change": 0.141}
{"target": "BIRC6_Q9NR09_3773_TAIENATVAFFLQCISCHPNNQK (UniProt Q9NR09)", "probe-labelled cysteine peptide fold change": 0.136}
{"target": "C17orf75_Q9HAS0_265_FLSVASLQGLIHEGTMTSLCMAMTEEQHK (UniProt Q9HAS0)", "probe-labelled cysteine peptide fold change": -0.756}
{"target": "CHORDC1_Q9UHD1_59_RTTDFSDFLSIVGCTK (UniProt Q9UHD1)", "probe-labelled cysteine peptide fold change": -0.292}
{"target": "CHPF_Q8IZ52_243_YCHGGFGVLLSR (UniProt Q8IZ52)", "probe-labelled cysteine peptide fold change": 0.255}
{"target": "CDK5_Q00535_117_GLGFCHSR (UniProt Q00535)", "probe-labelled cysteine peptide fold change": 0.158}
{"target": "CDC45_O75419_267_HNHRNEDEENTLSVDCTR (UniProt O75419)", "probe-labelled cysteine peptide fold change": -0.279}
{"target": "CBR1_P16152_122_DVCTELLPLIK (UniProt P16152)", "probe-labelled cysteine peptide fold change": 0.509}
{"target": "CEPT1_Q9Y6K0_11+30_CGDSHPESPVGFGHMSTTGCVLNK (UniProt Q9Y6K0)", "probe-labelled cysteine peptide fold change": -2.17}
{"target": "CARD9_Q9H257_402_ADELQLQVFQCEAQLLAVEGR (UniProt Q9H257)", "probe-labelled cysteine peptide fold change": 0.639}
{"target": "AVEN_Q9NQS1_169_EWDSEASCPK (UniProt Q9NQS1)", "probe-labelled cysteine peptide fold change": -2.39}
{"target": "BRIX1_Q8TDN6_52_RHATAEEVEEEERDRIPGPVCK (UniProt Q8TDN6)", "probe-labelled cysteine peptide fold change": -0.296}
{"target": "BTBD10_Q9BSF8_86_TESQLTPCIR (UniProt Q9BSF8)", "probe-labelled cysteine peptide fold change": -1.07}
{"target": "CASP10_Q92851_169_IDEDNLTCLEDLCK (UniProt Q92851)", "probe-labelled cysteine peptide fold change": 0.0728}
{"target": "CARM1_Q86X55_438_AGDTLSGTCLLIANK (UniProt Q86X55)", "probe-labelled cysteine peptide fold change": 0.146}
{"target": "BHLHE22_Q8NFJ8_156_GSVAESSGGEQSPDDDSDGRCELVLR (UniProt Q8NFJ8)", "probe-labelled cysteine peptide fold change": -0.217}
{"target": "CHORDC1_Q9UHD1_86_ELCELK (UniProt Q9UHD1)", "probe-labelled cysteine peptide fold change": 0.205}
{"target": "CEPT1_Q9Y6K0_30_CGDSHPESPVGFGHMSTTGCVLNK (UniProt Q9Y6K0)", "probe-labelled cysteine peptide fold change": -2.51}
{"target": "CDC42_P60953_105_EKWVPEITHHCPK (UniProt P60953)", "probe-labelled cysteine peptide fold change": -0.929}
{"target": "CAD_P27708_2161_FGSTQEYEACFGQFILTPHIMTR (UniProt P27708)", "probe-labelled cysteine peptide fold change": 0.111}
{"target": "CBX8_Q9HC52_142_NMGLSPPASSTSTSSTCR (UniProt Q9HC52)", "probe-labelled cysteine peptide fold change": -0.373}
{"target": "CAND1_Q86VP6_802_CVAALTR (UniProt Q86VP6)", "probe-labelled cysteine peptide fold change": -0.156}
{"target": "CBX4_O00257_185_EAPSPTCPDLGAK (UniProt O00257)", "probe-labelled cysteine peptide fold change": -0.0437}
{"target": "CBR1_P16152_226_ILLNACCPGWVR (UniProt P16152)", "probe-labelled cysteine peptide fold change": -0.297}
{"target": "CEP192_Q8TEP8_1562_APVEVAPCADVVTR (UniProt Q8TEP8)", "probe-labelled cysteine peptide fold change": -0.285}
{"target": "BCKDHB_P21953_361_VCGYDTPFPHIFEPFYIPDK (UniProt P21953)", "probe-labelled cysteine peptide fold change": 0.155}
